Shown are actives, neighbours in structure and some others; about 0.9% of the full set was active somewhere.
SRC1 TRFRET art = TR-FRET detection interference compounds, primary screen, artefact control for PPARgamma SRC-1 recruitment agonists, biochemical, TR-FRET emission ratio | TR-FRET ratio at 8 µM | TR-FRET detection artefact counter-screen; stronger effect = higher value | 99,000 tested, 0.34% active; in the data active means TR-FRET ratio above about 2300
PPARg SRC-3 ag = PPARgamma agonists recruiting SRC-3 coactivator, primary screen, biochemical. Peroxisome proliferator-activated receptor gamma (Homo sapiens), P37231. biochemical PPARgamma/SRC-3 coactivator recruitment assay. activation, % at 8 µM. 200,000 tested, 0.26% active; in the data active means activation above about 23%;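 further: 0% = DMSO and 100% = reference agonist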
Target sequence (P37231 whole entry, looked up): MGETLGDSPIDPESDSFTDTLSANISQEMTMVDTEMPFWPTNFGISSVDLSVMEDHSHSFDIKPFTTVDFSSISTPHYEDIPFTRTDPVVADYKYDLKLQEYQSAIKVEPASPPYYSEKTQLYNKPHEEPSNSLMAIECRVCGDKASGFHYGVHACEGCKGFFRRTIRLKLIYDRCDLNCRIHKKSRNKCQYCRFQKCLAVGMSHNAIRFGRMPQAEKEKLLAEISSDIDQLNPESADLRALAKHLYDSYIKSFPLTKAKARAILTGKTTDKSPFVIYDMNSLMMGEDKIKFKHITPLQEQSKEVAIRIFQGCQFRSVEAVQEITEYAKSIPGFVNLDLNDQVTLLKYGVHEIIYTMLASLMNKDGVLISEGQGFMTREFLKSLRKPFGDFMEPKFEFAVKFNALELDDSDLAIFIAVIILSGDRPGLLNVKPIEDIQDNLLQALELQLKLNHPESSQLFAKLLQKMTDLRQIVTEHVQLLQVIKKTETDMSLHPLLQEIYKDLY
PPARg SRC2 recr = agonists of PPARg-SRC-2 recruitment, primary screen, biochemical, HTS; activation, % at 8 µM; PPARgamma LBD-SRC-2 recruitment; 200,000 tested, 0.34% active; AID 1032, 2008; Peroxisome proliferator-activated receptor gamma (Homo sapiens), P37231;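 further: 0% = vehicle and 100% = reference agonist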
PPARg SRC-1 ag = PPARgamma agonists recruiting SRC-1 coactivator, primary screen, biochemical | Peroxisome proliferator-activated receptor gamma (Homo sapiens), P37231 | PPARgamma-SRC-1 coactivator recruitment biochemical assay | activation, % at 8 µM | 200,000 tested, 0.41% active | AID 631, 2007; in the data active means activation above about 19%;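 further: 0% = DMSO and 100% = reference agonist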
SRC2 TRFRET art = TR-FRET signal artefacts, primary screen, artefact control for PPARgamma SRC-2 agonist project, biochemical. TR-FRET artefact counter-screen; stronger effect = higher value. TR-FRET ratio at 8 µM. 200,000 tested, 0.4% active. AID 1049, 2008; in the data active means TR-FRET ratio above about 2000
SRC3 TRFRET art = TR-FRET detection interference compounds, artefact control for PPARgamma SRC-3 recruitment agonists, biochemical, TR-FRET ratio; TR-FRET artefact counter-screen, PPARgamma/SRC-3 format; stronger effect = higher value; TR-FRET ratio at 8 µM; 99,000 tested, 0.39% active; AID 1048, 2008; in the data active means TR-FRET ratio above about 2000
PPARg SRC2 conf = agonists of PPARgamma SRC-2 coactivator recruitment, confirmation, biochemical, HTS; shares compounds with PPARg SRC-3 ag; biochemical SRC-2 recruitment by PPARgamma; activation, % at 8 µM; 790 tested, 52% active; AID 1297, 2008;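 further: 0% = vehicle alone and 100% = reference agonist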
PPARg SRC1 conf = PPARgamma agonists recruiting SRC-1 coactivator, confirmation, biochemical | shares compounds with PPARg SRC-3 ag | PPARgamma–SRC-1 coactivator recruitment biochemical assay | activation, % at 8 µM | 790 tested, 43% active; in the data active means activation above about 20%;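 further: 0% = vehicle wells and 100% = reference agonist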
PPARg SRC3 conf = PPARgamma-driven SRC-3 coactivator recruitment agonists, confirmation, biochemical. shares compounds with PPARg SRC-3 ag. activation, % at 8 µM. 790 tested, 29% active. biochemical PPARgamma-SRC-3 coactivator recruitment, agonist mode; in the data active means activation above about 24%;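 further: 0% = vehicle wells and 100% = reference agonist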
* = called active by the depositor; . = no result shown. Unless noted, no stated cut-off is given here; in the data, active means activation above about 22%; inactive means the rest.

SMILES | SRC1 TRFRET art | PPARg SRC-3 ag | PPARg SRC2 recr | PPARg SRC-1 ag | SRC2 TRFRET art | SRC3 TRFRET art | PPARg SRC2 conf | PPARg SRC1 conf | PPARg SRC3 conf
Cc1nc(SCC(=O)Nc2ccccc2)c2oc3ccccc3c2n1 | . | -3 | -2 | -1 | 1248 | . | . | . | .
CC(C)CN1C(=O)c2ccc(NC(=O)Cc3ccccc3)cc2C1=O | 1759 | 5 | 1 | 0 | 1525 | 1486 | . | . | .
O=C(CCSCc1ccccc1F)NCc1cccs1 | 1774 | 0 | -3 | -7 | 1317 | 1522 | . | . | .
O=C(CN1N=C(c2ccc(Cl)cc2)CCC1=O)NCc1cccnc1 | 1957 | -1 | 0 | 1 | 1517 | 1434 | . | . | .
c1ccc2[nH]c(CSc3ncnc4c3oc3ccccc34)nc2c1 | . | 72* | 71* | 44* | 2940* | . | 44* | 30* | 29*
Clc1cccc(-c2ccc(C=Nc3ccc(N4CCOCC4)cc3)o2)c1 | 2263 | 14 | 26* | 28* | 2011* | 1975 | 35* | 25* | 21
Cc1ccc(-c2cc(C(=O)N(C)Cc3cnn(C)c3C)c3cc(Br)ccc3n2)cc1 | 1935 | 10 | 6 | 7 | 1910 | 2046 | . | . | .
COC(=O)NCN1C(=O)C2C3C=CC(C3)C2C1=O (stereo unspecified) | 2043 | -4 | 6 | 7 | 1576 | 1653 | . | . | .
CC(=O)c1ccc(N2CCN(C(=O)c3ccc(Cn4c(=S)[nH]c5ccc(N6CCOCC6)cc5c4=O)cc3)CC2)cc1 | 4282* | 35* | 37* | 40* | 3627* | 3877* | 19 | 15 | 12
COc1ccc2oc(C(=O)CCC(=O)O)c(N)c2c1 | . | 18 | 9 | 0 | 1609 | . | . | . | .
CCOC(=O)C1=C(C)OC(N)=C(C#N)C1c1cc2cc(C)ccc2nc1N1CCCCC1 (stereo unspecified) | . | 62* | 40* | 38* | 2305* | . | 62* | 44* | 42*
CCCCOc1ccc(/C=C/C2=CC(C)(C)NC(=S)N2)cc1OCC | 1899 | 4 | 10 | 10 | 1559 | 1593 | . | . | .
Clc1ccc(-c2ccc(-c3nn4c(-c5ccco5)nnc4s3)o2)cc1 | . | -6 | 5 | 10 | 1589 | . | . | . | .
CCCN(CCC)S(=O)(=O)c1ccc(C(=O)N2CCOCC2)cc1 | . | 3 | -2 | 3 | 1689 | . | . | . | .
CC(=O)CSc1nc(-c2cccs2)c(C#N)c(=O)[nH]1 | 2767* | 17 | 26* | 16 | 2150* | 2268* | 31* | 20* | 20
Cc1nc(N)sc1C(=O)Nc1ccccc1 | . | 4 | -4 | 2 | 1547 | . | . | . | .
CCC(=O)c1c(NC(CC)CO)cc(C)oc1=O (stereo unspecified) | 1761 | 3 | 0 | -2 | 1497 | 1592 | . | . | .
Cc1cc(C)cc(-n2c3nc4ccccc4nc3c3c(=O)n(Cc4ccco4)cnc32)c1 | . | 8 | 7 | 1 | 1412 | . | . | . | .
Cc1onc(-c2ccccc2Cl)c1C(=O)Nc1nnc(-c2ccc(Br)cc2)s1 | . | 25 | 28* | 29* | 2175* | . | 32* | 18 | 20
CN(C)S(=O)(=O)c1cccc(NC(=O)CN2C(=O)C3C4C=CC(C4)C3C2=O)c1 (stereo unspecified) | 1999 | 3 | -2 | 3 | 1576 | 1491 | . | . | .
[O-][N+]1=c2ccc(Nc3ccccc3)cc2=NC12CCCCC2 | . | 28* | 16 | 24* | 1710 | . | 22* | 13 | 10
COc1ccc(N2CC(NC(=O)Nc3ccccc3)CC2=O)cc1 (stereo unspecified) | 1759 | 11 | 8 | 0 | 1485 | 1550 | . | . | .
CC(C)c1cc(C(=O)N2CCCC(CCC(=O)NCc3ccccc3F)C2)n(C)n1 (stereo unspecified) | 1882 | 6 | 6 | 3 | 1584 | 1386 | . | . | .
O=C(Nc1ccc(N2CCOCC2)cc1N1CCOCC1)c1ccc([N+](=O)[O-])cc1 | . | 27* | 14 | 3 | 1418 | . | 3 | 0 | 2
CSc1ccccc1-c1nnc(-c2ccccc2)o1 | . | 9 | 0 | 0 | 1741 | . | . | . | .
CC(Sc1nc(N2CCCCC2)c2c(c1C#N)CCCC2)C(=O)O (stereo unspecified) | . | 18 | 30* | 19* | 1908 | . | 25* | 16 | 16
COC(=O)c1cc2c(-c3ccccc3)c(C)c3ccccn3c-2c1C(=O)OC | . | 29* | 16 | 17 | 1968 | . | 8 | 14 | 4
CCn1c(=O)cc(SCC(=O)Nc2cccc(C)n2)c2ccccc21 | 3815* | 38* | 37* | 58* | 3523* | 3307* | 48* | 32* | 34*

Compound activity as filed in PubChem BioAssay.
